Assay results reported in PubChem BioAssay (NCI).
Compounds without any hit were thinned out: in the full panel of roughly 83,000, 20% have a hit.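 Each cell line was grown in a 96-well plate and treated with one concentration of compound for 48 hours. Values below 10 were considered active.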 Unmarked numbers belong to inactive results. Activity calls are given as the source filed them.

Tests used:
Assay in all cases: NCI-60 one-dose screen, 48 h (100 = growth as untreated, 0 = no growth, -100 = all killed)
Details in all cases: 10 µM unless noted
SR leukemia = system: SR leukemia
RPMI-8226 leukemia = system: RPMI-8226 leukemia
OVCAR-8 ovarian = system: OVCAR-8 ovarian
OVCAR-5 ovarian = system: OVCAR-5 ovarian
OVCAR-4 ovarian = system: OVCAR-4 ovarian
SK-OV-3 ovarian = system: SK-OV-3 ovarian
IGROV1 ovarian = system: IGROV1 ovarian
OVCAR-3 ovarian = system: OVCAR-3 ovarian
HS 578T breast = system: HS 578T breast
NCI/ADR-RES ovarian = system: NCI/ADR-RES ovarian
T-47D breast = system: T-47D breast
BT-549 breast = system: BT-549 breast
MDA-MB-435 melanoma = system: MDA-MB-435 melanoma
SW-620 colon = system: SW-620 colon
MCF7 breast = system: MCF7 breast
HCT-116 colon = system: HCT-116 colon
HCC-2998 colon = system: HCC-2998 colon
KM12 colon = system: KM12 colon

SMILES	growth (SR leukemia)	growth (RPMI-8226 leukemia)	growth (OVCAR-8 ovarian)	growth (OVCAR-5 ovarian)	growth (OVCAR-4 ovarian)	growth (SK-OV-3 ovarian)	growth (IGROV1 ovarian)	growth (OVCAR-3 ovarian)	growth (HS 578T breast)	growth (NCI/ADR-RES ovarian)	growth (T-47D breast)	growth (BT-549 breast)	growth (MDA-MB-435 melanoma)	growth (SW-620 colon)	growth (MCF7 breast)	growth (HCT-116 colon)	growth (HCC-2998 colon)	growth (KM12 colon)
C/C(Cc1ccc(Cl)cc1)=C(\c1ccc(OCCN2CCCCCC2)cc1)c1ccc(OC(=O)C2CCCCC2)cc1	-0.529% (active)	37.2%	66.2%	73.4%	80.6%	88.1%	46.8%	71.8%	56.3%	70.4%	49.1%	86.6%	58.7%	56.9%	29.6%	44%	10.4%	53.1%
O=c1c(/C=C/c2ccco2)nnc(SCCN2CCOCC2)n1/N=C/c1ccc([N+](=O)[O-])cc1	33.6%	67%	94%	103%	97.2%	95%	82.8%	108%	96.9%	101%	68.2%	94.6%	97.4%	104%	31%	95%	93.1%	92%
CC1=NNC(=O)C1C (stereo unspecified)	121%	73.1%	83.3%	122%	128%	101%	106%	109%	90.8%	105%	104%	284%	104%	98%	104%	84.2%	103%	102%
COc1ccc(-c2cn3c(ccc4ccccc43)n2)cc1	102%	92.1%	98.8%	112%	101%	92.8%	78.3%	89.7%	96.2%	96.3%	76.5%	97.8%	114%	97.5%	75.8%	96.5%	109%	95.2%
CCOC(=O)c1nc(Nc2cc(C)[nH]n2)c2ccccc2n1	81.1%	114%	111%	103%	82.5%	75.8%	76.2%	97.7%	71.4%	114%	82.3%	96.8%	96.8%	104%	81.5%	76.6%	107%	36.9%
CCCCCCCCCCCCCCCCCCNC(=O)[C@H]1CSC(c2ccc(OC)c(F)c2)N1 (stereo partly specified)	-30.9% (active)	-46.8% (active)	-22.8% (active)	-13.3% (active)	76.9%	88.1%	30.2%	-3.45% (active)	32.6%	-36.8% (active)	-62.5% (active)	-60.2% (active)	-83% (active)	-60.2% (active)	-67.9% (active)	-72.7% (active)	-57.5% (active)	-50.2% (active)
CCc1ccc(C(c2ccc(CC)cc2)C(Cl)(Cl)CCl)cc1	103%	93.6%	110%	99.9%	86.9%	105%	76.6%	86.3%	65.4%	91.3%	77.6%	116%	102%	86.8%	106%	76.3%	90.1%	103%
CC/C=C\C[C@H](F)C/C=C1/C(=O)C=C[C@@H]1C/C=C\CCCC(=O)O	-13.2% (active)	-3.41% (active)	11.2%	86.1%	83.6%	86.4%	65.4%	26.9%	84%	9.24% (active)	71.9%	68.8%	21.6%	30.9%	22.6%	-15.7% (active)	81.9%	22.3%
COc1ccc(C(=O)/C=C/c2c(Cl)c3c(c(OC)c2Cl)OCC(=O)N3)cc1	3.68% (active)	3.79% (active)	6.16% (active)	76.8%	47.2%	77.9%	63.1%	10.9%	39.4%	19.4%	25.1%	-14.8% (active)	7.18% (active)	17.7%	14.9%	11.4%	41.8%	15.9%
CC/C=C\C[C@H](F)C/C=C1/C(=O)C=C[C@@H]1C/C=C\CCCC(=O)OC	-25.8% (active)	-10.4% (active)	-15.4% (active)	68.2%	24.2%	50.3%	10.6%	-13.2% (active)	45.2%	14.2%	4.66% (active)	-2.64% (active)	0.0777% (active)	14.3%	11.6%	-54.6% (active)	9.38% (active)	-27.7% (active)
COc1ccccc1/C=C(/C(=O)c1ccccc1)c1ccccc1	94.7%	96.9%	87.7%	128%	94.2%	103%	96.7%	102%	100%	92.1%	103%	92.4%	107%	101%	110%	83.5%	107%	98.1%
O=C(C[C@@H](C(=O)NCc1cccc(C(F)(F)F)c1)N1C(=O)[C@@H](N2C(=O)OC[C@@H]2c2ccccc2)[C@H]1/C=C/c1ccccc1)NC1CCN(Cc2ccccc2)CC1	-23.3% (active)	-13.7% (active)	83.7%	104%	66.1%	81.1%	75%	65.6%	73.3%	69.8%	50.8%	74.2%	66.8%	59.8%	7.27% (active)	30.4%	59.9%	59.4%
CCOC(=O)N1CCN(c2nc(Nc3cc(C)[nH]n3)c3ccccc3n2)CC1	17.3%	37.3%	74%	55.9%	49.5%	47.8%	35.6%	55.3%	29.6%	55.4%	37.4%	56.8%	14%	41.8%	27.5%	34.1%	69%	21.4%
COc1ccc(-c2cc(-c3cccnc3)nc3sc4c(=O)n(-c5ccc(C)cc5)cnc4c23)cc1OC	96.1%	97.6%	101%	86.7%	92.3%	99.2%	106%	98.8%	87.2%	103%	98.7%	100%	98.7%	96.2%	97%	99.1%	109%	101%
COc1ccc(-c2cc(/C=C3\C(=O)Nc4ccc(Cl)cc43)[nH]n2)cc1	10.6%	61.6%	67.5%	92.5%	101%	60%	17.7%	31.6%	68.6%	34.2%	47.4%	55.4%	-27.4% (active)	26.9%	17%	26.8%	94.3%	43.8%
Cc1ccc(NC(=O)c2sc3nc4c(cc3c2N)C(=O)CCC4)cc1C	22.9%	11.4%	31.6%	32.6%	76%	4.9% (active)	23.9%	-10.2% (active)	28.1%	10.9%	24.1%	48.7%	-55.5% (active)	18.9%	10.7%	28.4%	27.3%	19.5%
CCCCNc1ccc2c3c1cccc3c(=O)n1c3ccccc3nc21	15.6%	80.5%	106%	110%	85.8%	96.4%	41.8%	95.3%	93.1%	91.3%	35.7%	98.2%	111%	86.4%	10.3%	86.7%	74%	77.7%
